Screen size: about 300,000 compounds; about 2,400 (0.8%) were called active. The full list was thinned out, with actives kept by preference. Unmarked numbers belong to inactive results.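 Rule for the calls: active = Every replicate reaches about 75%, or at least half do and their mean reaches it too (limit read from the data); inconclusive = At least half of replicates reach the limit but their mean does not; inactive = Under half of replicates reach the limit.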
Experiment: INS-1E beta cell survival under cytokines – luminescence, primary screen (AID 435005);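 note: 0% = cytokine-treated negative control wells and 100% = positive control rescue; higher means more ATP so stronger rescue from cytokine killing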
Conditions: INS-1E cytokine-induced death, ATP luminescence, 48 h; active compounds read high; percent of positive-control rescue, neutral wells zero; concentration not given here
With Cc1ccc(OCC(=O)Nc2ccccc2C(=O)NC2CC2)cc1 the protection from apoptosis was -2.93%.
For COc1ccc(S(=O)(=O)N2CCN(CC(=O)N3CCOCC3)CC2)cc1OC, the protection from apoptosis was -2.22%.
In the case of Oc1ccc(CN2CCN(c3ncccn3)CC2)cc1, the protection from apoptosis is reported as -1.21%.
With Cc1ccc(Nc2c3c(nc4ccccc24)CCC3)cc1 the protection from apoptosis was 82.4% (active).
Work on S=c1[nH]nc(-c2cc(-c3ccccc3)n[nH]2)n1/N=C/c1c2ccccc2cc2ccccc12 yielded a protection from apoptosis of 10.1%.
For O=C(N/N=C/c1ccccn1)c1cccnc1, the protection from apoptosis was -0.0642%.
Compound O=C(Cc1ccc2c(c1)CCCC2)Nc1ccccc1Cl has a protection from apoptosis of 9.68%.
With Cc1nc2ccccc2nc1N/N=C/c1ccc(O)cc1O the protection from apoptosis was 86.1% (active).
COc1cccc(/C(C)=N/Nc2ncc(Cl)cc2Cl)c1 showed a protection from apoptosis of -0.169%.
With Cc1ccc(-n2[nH]c(C)c(/C=N/NC(=O)c3cccc([N+](=O)[O-])c3)c2=O)cc1C the protection from apoptosis was 106% (active).
In the case of COc1ccc(NC(=O)CNc2cc(S(=O)(=O)N3CCOCC3)ccc2N2CCOCC2)c(OC)c1, the protection from apoptosis is reported as -2.12%.
Work on C#CCOCCOCCOCCNc1nc(N2CCN(C(=O)[C@H](CCCN=C(N)N)n3cc(C(N)[C@@H](C)CC)nn3)CC2)nc(N2CCN(C(=O)[C@H](CO)n3cc([C@@H](N)C(C)C)nn3)CC2)n1 (stereo not given in full) yielded a protection from apoptosis of -10.4%.
For COc1ccc(NC(=O)/C(Cl)=C(/Cl)S(=O)Cc2ccc(C)cc2)cn1 (stereo not given), the protection from apoptosis was 106% (active).
With C/C(=N\NC(=O)Cc1ccc(Br)cc1)c1cccnc1 the protection from apoptosis was -3.84%.
Compound Clc1ccc(C[n+]2cc(-c3ccccc3)n3c2CCC3)cc1 has a protection from apoptosis of -17.9%.
With O=C(C[C@H]1C/C=C\C[C@@H](NC(=O)OCC2c3ccccc3-c3ccccc32)C(=O)O[C@@H](c2ccccc2)CNC1=O)N[C@H](CO)Cc1ccccc1 the protection from apoptosis was 54.4%.
Cc1ccc(Cl)cc1NC(=O)c1ccccn1 gave a protection from apoptosis of -1.51%.
Compound CCOC(=O)c1ccc(-c2ccc(C(=O)Nc3cccnc3)o2)cc1 has a protection from apoptosis of 3.72%.
In the case of Cc1ccc(-c2nn(-c3ccccc3)cc2C(=O)Nc2cccc(S(=O)(=O)N3CCOCC3)c2)cc1, the protection from apoptosis is reported as 1.74%.
With Cc1ccc(-c2csc(NC(=O)C3=COCCO3)n2)cc1C the protection from apoptosis was 98.3% (active).
C/C(N)=C(/C#N)C(=O)COC(=O)c1cc(-c2ccccc2)nc2ccc(Br)cc12 showed a protection from apoptosis of 7.58%.
CCN(C[C@H]1N[C@@](CC)(C(=O)OC)[C@H]2C(=O)N(Cc3ccccc3)C(=O)[C@@H]12)S(=O)(=O)c1ccccc1 showed a protection from apoptosis of -2.88%.
Work on O=C(COC(=O)c1ccc(F)cc1)NCC1COc2ccccc2O1 (stereo not given) yielded a protection from apoptosis of -5.32%.
Cc1ccc(/C=C/C(=O)OCC(=O)NCc2ccc(Cl)cc2)o1 showed a protection from apoptosis of 0.631%.
For CSc1ncccc1C(=O)NCC(c1ccco1)N1CCCCC1 (stereo not given), the protection from apoptosis was -20.2%.
For CC(=O)N1CCCc2cc(S(=O)(=O)N3CCCC(C(=O)N4CCN(c5cccc(Cl)c5)CC4)C3)ccc21 (stereo not given), the protection from apoptosis was 89.9% (active).
In the case of O=C(c1cccc(Cl)c1)N1CCN(Cc2ccccc2)CC1, the protection from apoptosis is reported as -9.96%.
In the case of COc1ccc(C(=O)NCC(=O)N/N=C/c2ccc([N+](=O)[O-])s2)cc1OC, the protection from apoptosis is reported as 91.3% (active).
COc1ccc(CCNC(=O)COC(=O)c2cnc(Cl)c(Cl)c2)cc1 gave a protection from apoptosis of -3.76%.
With O=C(/C=C/c1ccc([N+](=O)[O-])o1)NNC(=O)c1ccc(F)cc1 the protection from apoptosis was 93.8% (active).
Compound COc1ccc(-c2csc(NC(=O)COC(=O)Cc3ccc(Cl)cc3Cl)n2)cc1 has a protection from apoptosis of 2.13%.
With CCc1ccc(-c2nn(-c3ccccc3)cc2CSC(=N)N)cc1 the protection from apoptosis was 89.4% (active).
With COC(=O)c1ccc(/C=C/c2c(-c3ccc(OC)cc3)sc3ccccc23)cc1 the protection from apoptosis was 5.7%.
In the case of COc1ccc(CCNC(=O)/C(C#N)=C2\N=C(NC(=O)c3cccs3)c3ccccc32)cc1, the protection from apoptosis is reported as -2.09%.
COc1ccccc1C(=O)OCC(=O)Nc1cccc(S(=O)(=O)NC2=NCCCCC2)c1 gave a protection from apoptosis of -2.64%.
CCC(CO)Oc1cc(NC(=O)c2ccc(Cl)cc2)c2ncn(C(C)C)c2c1 (stereo not given) showed a protection from apoptosis of 2.88%.
COc1ccc(OC)c(-c2csc(NC(=O)COC(=O)C3CC3)n2)c1 showed a protection from apoptosis of -4.15%.
For O=[N+]([O-])/C=C/c1ccc2c(ccn2Cc2ccccc2)c1, the protection from apoptosis was 102% (active).
COc1ccc(-c2nn(-c3ccccc3)cc2/C=C\C(=O)Nc2ccc(C(=O)O)cc2)cc1 gave a protection from apoptosis of 8.98%.
COc1ccc(C)cc1NC(=O)CSc1cccc[n+]1[O-] gave a protection from apoptosis of -1.83%.
With CCCCCCCCn1c2c(c(=N)c3c1CCC3)CCCC2 the protection from apoptosis was 99.8% (active).
In the case of Cc1ccc(S(=O)(=O)N2CCN(C(=O)CN3C(=O)NC(C)(c4ccc(Cl)cc4)C3=O)CC2)c(C)c1 (stereo not given), the protection from apoptosis is reported as 0.524%.
CCCCNc1c(-c2ccc(OC)c(Sc3ccc(OC)cc3)c2)nc2ccc(Cl)cn12 showed a protection from apoptosis of 16.9%.
Work on Cc1cc(NC(=O)COC(=O)/C=C/c2ccc(C)o2)no1 yielded a protection from apoptosis of -0.145%.
COc1ccc(CCNC(=O)CSc2nc3[nH]ncc3c(=O)n2-c2cccc(C(F)(F)F)c2)cc1OC showed a protection from apoptosis of 4.86%.
In the case of Cc1ccc(NC(=O)Cn2cnc3c(OCc4ccccc4)ncnc32)cc1C, the protection from apoptosis is reported as -4.68%.
Compound N#Cc1cccc(Nc2c3c(nc4ccccc24)CCCC3)c1 has a protection from apoptosis of 10.5%.
Cc1ccc(OCc2cc(C(=O)N(C)CCc3ccccc3)no2)cc1C gave a protection from apoptosis of -0.126%.
CCOC(=O)C1=C(CN2CCCCCC2)NC(=O)NC1c1cccc([N+](=O)[O-])c1 (stereo not given) showed a protection from apoptosis of -5.34%.
For C#CCOCCOCCOCCNc1nc(N2CCN(C(=O)C([C@@H](C)O)n3cc([C@@H](N)CCCCN)nn3)CC2)nc(N2CCN(C(=O)[C@H](CCCCN)n3cc(CN)nn3)CC2)n1 (stereo not given in full), the protection from apoptosis was 0.272%.
Work on CC(=O)N1c2ccc(S(=O)(=O)N3CCCC(C(=O)Nc4cccc(Cl)c4)C3)cc2CC1C (stereo not given) yielded a protection from apoptosis of 6.26%.
Cc1noc(C)c1C(=O)N1CCOCC1 showed a protection from apoptosis of -4.19%.
In the case of CCC(CO)Oc1cc(NC(=O)c2cccc(F)c2)c2ncn(C(C)C)c2c1 (stereo not given), the protection from apoptosis is reported as -0.224%.
Work on COc1ccc(S(=O)(=O)N2CCCCCC2)cc1NC(=O)Cc1ccc(OC)c(OC)c1 yielded a protection from apoptosis of -0.791%.
For Cc1ccc(Oc2nc(-c3ccccn3)nc3ccccc23)cc1, the protection from apoptosis was 101% (active).
In the case of COc1ccc2nc3n(c(=O)c2c1)-c1ccc(Cl)cc1C(=O)NC3Cc1ccccc1 (stereo not given), the protection from apoptosis is reported as 5.15%.
CC(=O)Nc1ccc(S(=O)(=O)NCC(=O)OCC(=O)c2ccc[nH]2)cc1 showed a protection from apoptosis of 0.385%.
Work on COC(=O)[C@]1(Cc2ccccc2)N[C@H](CN(C)S(=O)(=O)c2ccc(F)cc2)[C@@H]2C(=O)N(Cc3ccccc3)C(=O)[C@@H]21 yielded a protection from apoptosis of 10.3%.
In the case of O=C1N[C@H](Cc2c[nH]c3ccccc23)COC(=O)[C@H](Cc2ccc(F)cc2)C/C=C\C[C@H]1CC(=O)N(CCO)Cc1ccccc1, the protection from apoptosis is reported as -0.37%.
In the case of Cc1cc(N/N=C\c2ccc(Br)cc2)nc(-n2nc(C)cc2C)n1, the protection from apoptosis is reported as 101% (active).
Work on Cc1cc(C)c[n+](-c2nc3ccccc3nc2[N-]S(=O)(=O)c2cccs2)c1 yielded a protection from apoptosis of -3.34%.
COc1ccc(CNC(=O)COC(=O)C(CCSC)N2C(=O)c3ccccc3C2=O)cc1 (stereo not given) showed a protection from apoptosis of -1.57%.
For O=C(CNC(=O)c1n[nH]c2ccccc12)Nc1cc(Cl)ccc1Cl, the protection from apoptosis was -6.41%.
In the case of CCOC(=O)c1cnc(-c2ccccc2)nc1Oc1ccc(C)cc1, the protection from apoptosis is reported as -3.84%.
In the case of COc1cccc(NC(=O)CSc2nnc(C3CCCCC3)n2N)c1, the protection from apoptosis is reported as -3.75%.
Work on COc1ccc(CNc2nc(NCc3ccc(OC)cc3)c3ncn(C4CCCC4)c3n2)cc1 yielded a protection from apoptosis of -10.2%.
For COc1ccc(N(C(=O)c2cccnc2)S(=O)(=O)c2ccc(OC)c(OC)c2)cc1, the protection from apoptosis was -3.31%.
With CCc1ccc(OCC2c3cc(OC)c(OC)cc3CCN2C(C)=O)cc1 (stereo not given) the protection from apoptosis was -2.37%.
Compound COc1ccc(S(=O)(=O)/N=C2\C=C(NS(=O)(=O)c3ccccc3)C(=O)c3ccccc32)cc1 has a protection from apoptosis of 1.27%.
Work on O=C(COC(=O)c1cccnc1Cl)NC12CC3CC(CC(C3)C1)C2 yielded a protection from apoptosis of -1.6%.
For COCCN(Cc1ccccc1)C(=O)Cc1ccc(S(=O)(=O)N2CCOCC2)s1, the protection from apoptosis was -6.29%.
With Cc1ccc(C(=O)O)cc1NC(=O)c1ccc(Cn2nc(C)c(Cl)c2C)o1 the protection from apoptosis was 1.11%.
With CCC(=O)NC(Nc1nc2ccc(C)cc2s1)(C(=O)OC)C(F)(F)F (stereo not given) the protection from apoptosis was -2.12%.
With Cc1cccc(N=C2NN=C(c3c[nH]c4ccccc34)CS2)c1 the protection from apoptosis was 22.1%.
For CC(=O)Nc1ccc(S(=O)(=O)Nc2ccc(N3CCCCC3)cc2)cc1, the protection from apoptosis was 119% (active).
With COC(=O)[C@]1(CC(C)C)N[C@H](c2ccc(SC3CCCCC3)cc2)[C@@H]2C(=O)N(C)C(=O)[C@@H]21 the protection from apoptosis was 2.66%.
Work on CCCN(CC(=O)NC(=O)NC1CCCCC1)CC(=O)Nc1cc(Cl)ccc1Cl yielded a protection from apoptosis of -6.07%.
COc1ccccc1S(=O)(=O)NCc1ccc(C(=O)N(C)Cc2ccc(F)cc2)cc1 showed a protection from apoptosis of -4.62%.
For CCOc1cc(N2CCOCC2)c(OCC)cc1NC(=O)COc1cccc2cccnc12, the protection from apoptosis was 102% (active).
COc1cc(/C=C/C(=O)Nc2ccc(OC)c(S(=O)(=O)N3CCOCC3)c2)ccc1OCC#N gave a protection from apoptosis of 4.79%.
C=CCC[C@H](Cc1ccc(F)cc1)C(=O)OC[C@@H](NC(=O)[C@@H](CC=C)CC(=O)N[C@H](CO)Cc1ccccc1)C(C)(C)C showed a protection from apoptosis of 5.28%.
With COc1ccc(C(CCNCc2ccccc2F)c2ccc(F)cc2)cc1 (stereo not given) the protection from apoptosis was 1.89%.
With C/C(CC(=O)Nc1ccc(N(C)C)cc1)=N\NC(=O)c1ccccc1F the protection from apoptosis was 1.37%.
For C/C(N)=C(/C#N)C(=O)COC(=O)c1cc(-c2ccc(C)cc2)nc2ccccc12, the protection from apoptosis was 80.7% (active).
For C/C(=N\NC(=O)c1ccoc1C)c1ccccc1O, the protection from apoptosis was 79.7% (active).

Reference: PubChem BioAssay AID435005 (Broad Institute, 2010)
